Calls of active or inactive are those of the source. Rule for the calls, unless noted: active = hit-call score of the fitted dose curve at least 0.9, where 1 is the maximum; inactive = score below 0.9.
How the values were obtained:
[1] = read-out: Macrophage colony-stimulating factor (MCSF), CSF1 (gene 1435); assay: BSK_LPS_MCSF: BioMAP Diversity Plus: LPS Assay for Macrophage colony-stimulating factor (MCSF) Biomarker Activity (AID 2283083); details: primary human HUVEC with PBMC; actives raise or lower the signal
Procedure, shortened: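 HUVEC–PBMC co-culture, M-CSF measured by ELISA 24 h after chemical dosing. Fitted in both directions relative to DMSO as negative control; overt cytotoxicity assessed by SRB total-protein staining in parallel cultures.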

[2] = read-out: Tissue Factor, F3 (gene 2152); assay: BSK_LPS_TissueFactor: BioMAP Diversity Plus: LPS Assay for Tissue Factor Biomarker Activity (AID 2283084); details: primary human HUVEC with PBMC; actives raise or lower the signal
Procedure, shortened: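 Human umbilical vein endothelial cells co-cultured with PBMC were dosed with compound. Cell-surface CD142 was measured by ELISA 24 h later. Activity was fitted bidirectionally against DMSO, with SRB total-protein staining in parallel cultures for cytotoxicity.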

[3] = read-out: Tumor necrosis factor (Homo sapiens) (UniProt P01375); assay: BSK_LPS_TNFa: BioMAP Diversity Plus: LPS Assay for Tumour Necrosis Factor alpha (TNFa) Biomarker Activity (AID 2283085); details: primary human HUVEC with PBMC; actives raise or lower the signal
Procedure, shortened: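 Primary human vascular co-culture of HUVEC and PBMC; TNFa ELISA 24 h after treatment, analysed as increase or decrease relative to DMSO control.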

[4] = read-out: Vascular cell adhesion molecule 1 (VCAM1), VCAM1 (gene 7412); assay: BSK_LPS_VCAM1: BioMAP Diversity Plus: LPS Assay for Vascular cell adhesion molecule 1 (VCAM1) Biomarker Activity (AID 2283086); details: primary human HUVEC with PBMC; actives raise or lower the signal
Procedure, shortened: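 Primary human vascular co-culture (umbilical vein endothelium plus PBMC) stimulated with LPS received chemical; 24 h later VCAM-1 was read by ELISA. Overt cytotoxicity was assessed by sulforhodamine B staining of parallel cultures at the same time point.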

CD38, CD38 (gene 952) = assay: BSK_SAg_CD38: BioMAP Diversity Plus: SAg Assay for CD38 Biomarker Activity (AID 2283087); details: primary human HUVEC with PBMC; actives raise or lower the signal
Procedure, shortened: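 Fluorescence ELISA of cell-surface CD38 served as the read-out, with either increase or decrease fitted against DMSO controls. Cells were a human umbilical vein endothelium plus PBMC co-culture under SEB/TSST-1 stimulation, measured 24 h after dosing.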

CD40, CD40 (gene 958) = assay: BSK_SAg_CD40: BioMAP Diversity Plus: SAg Assay for CD40 Biomarker Activity (AID 2283088); details: primary human HUVEC with PBMC; actives raise or lower the signal
Procedure, shortened: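 HUVEC plus PBMC co-culture, superantigen-activated, with CD40 read by ELISA 24 h after dosing. Curves fitted in both directions against DMSO. Overt cytotoxicity checked by parallel SRB total-protein staining.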

CD69, CD69 (gene 969) = assay: BSK_SAg_CD69: BioMAP Diversity Plus: SAg Assay for CD69 Biomarker Activity (AID 2283089); details: primary human HUVEC with PBMC; actives raise or lower the signal
Procedure, shortened: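 HUVEC co-cultured with PBMC were dosed with chemical, and CD69 was measured by ELISA with fluorescence read-out 24 h later. Bidirectional curve fitting used DMSO as negative control and activity baseline.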

[5] = read-out: Monocyte Chemoattractant Protein-1 (MCP1), CCL2 (gene 6347); assay: BSK_SAg_MCP1: BioMAP Diversity Plus: SAg Assay for Monocyte Chemoattractant Protein-1 (MCP1) Biomarker Activity (AID 2283090); details: primary human HUVEC with PBMC; actives raise or lower the signal
Procedure, shortened: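 MCP-1 levels in the endothelial–PBMC SAg co-culture were quantified by ELISA at 24 h post-dosing; both increases and decreases versus DMSO scored. Cytotoxicity monitored by SRB total protein in parallel cultures.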

[6] = read-out: E-selectin (Homo sapiens) (UniProt P16581); assay: BSK_SAg_Eselectin: BioMAP Diversity Plus: SAg Assay for Eselectin Biomarker Activity (AID 2283091); details: primary human HUVEC with PBMC; actives raise or lower the signal
Procedure, shortened: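 Human umbilical vein endothelial cells co-cultured with peripheral blood mononuclear cells, SAg system. E-selectin is measured by ELISA 24 h after dosing and fitted bidirectionally against DMSO. Cytotoxicity is checked by SRB staining of parallel cultures.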

[7] = BSK_SAg_PBMCCytotoxicity: PBMC Cytotoxicity Assessment in the BioMAP Diversity Plus: SAg Assay (AID 2283093); details: primary human HUVEC with PBMC;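 note: PBMC viability measured as Alamar Blue reduction fluorescence at 546/580 nm; fitted both ways against DMSO so a hit may be loss or gain of signal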;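 for AC50: PBMC superantigen activated with SEB plus TSST-1 one hour after compound addition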
Procedure, shortened: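 Human umbilical vein endothelial cells co-cultured with PBMC; PBMC (75,000/well) pre-treated with compound 1 h, then activated with SEB and TSST-1 (20 ng/mL final each) for 90 h. Alamar Blue added 6 h, fluorescence 546/580 nm; bidirectional fit versus DMSO.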

[8] = read-out: Interleukin-8 (IL8), CXCL8 (gene 3576); assay: BSK_SAg_IL8: BioMAP Diversity Plus: SAg Assay for Interleukin-8 (IL8) Biomarker Activity (AID 2283094); details: primary human HUVEC with PBMC; actives raise or lower the signal
Procedure, shortened: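 In this co-culture of human umbilical vein endothelium with peripheral blood mononuclear cells, IL-8 is assayed by ELISA at 24 h. DMSO serves as baseline for bidirectional curve fitting.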

[9] = BSK_SAg_Proliferation: Cell Proliferation Assessment in the BioMAP Diversity Plus: SAg Assay (AID 2283095); details: primary human HUVEC with PBMC;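 note: relative cell number as total protein by SRB absorbance in sub-confluent culture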
Procedure, shortened: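 Readout is SRB-stained protein (560 nm) in a primary human HUVEC and PBMC co-culture; sub-confluent cultures are read at 96 h. Activity is fitted bidirectionally using DMSO as baseline.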

[10] = BSK_SAg_SRB: Viability Assessment in the BioMAP Diversity Plus: SAg Assay (AID 2283096); details: primary human HUVEC with PBMC;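 note: cells read one day after compound addition; hits may be either gain or loss of signal compared with DMSO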
Procedure, shortened: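 Endothelial/PBMC primary human co-culture; compound 24 h; fix 10% TCA, stain 0.1% SRB, A560; protein content as cytotoxicity proxy; bidirectional curve fit, DMSO = baseline.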

[11] = biological target: human CYP1A2, CYP1A2 (gene 1544) (UniProt P05177); assay: NVS_ADME_hCYP1A2: NovaScreen (NVS) CYP450-related Enzyme Activity (ADME) Assay for human CYP1A2 (AID 2283102; active = hit-call score of the fitted dose curve at least 0.9, where 1 is the maximum)
Procedure, shortened: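 Recombinant human CYP1A2 from insect cells, cell-free, fluorogenic substrate; read 0.5 h after dosing with loss of fluorescence signal indicating inhibition. Primary screen in duplicate at 10 uM, acetonitrile as negative control.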

Measured: AC50

E-selectin (Homo sapiens), sequence (P16581 whole entry, looked up): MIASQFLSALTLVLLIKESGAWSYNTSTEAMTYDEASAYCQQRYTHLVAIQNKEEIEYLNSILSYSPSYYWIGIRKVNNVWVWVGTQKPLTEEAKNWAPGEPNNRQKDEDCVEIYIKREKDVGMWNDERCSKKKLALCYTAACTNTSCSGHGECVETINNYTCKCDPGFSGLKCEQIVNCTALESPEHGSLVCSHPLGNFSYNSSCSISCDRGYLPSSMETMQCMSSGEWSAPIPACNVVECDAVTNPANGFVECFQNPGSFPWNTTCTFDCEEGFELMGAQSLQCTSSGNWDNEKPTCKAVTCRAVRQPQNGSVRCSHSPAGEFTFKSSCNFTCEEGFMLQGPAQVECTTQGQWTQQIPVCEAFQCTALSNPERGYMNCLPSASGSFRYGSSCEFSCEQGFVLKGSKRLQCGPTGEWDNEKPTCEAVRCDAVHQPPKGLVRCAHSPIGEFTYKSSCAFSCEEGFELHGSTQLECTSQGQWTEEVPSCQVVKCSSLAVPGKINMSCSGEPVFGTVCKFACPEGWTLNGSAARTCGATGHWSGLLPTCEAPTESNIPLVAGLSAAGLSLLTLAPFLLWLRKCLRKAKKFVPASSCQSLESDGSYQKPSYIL
Tumor necrosis factor (Homo sapiens), sequence (P01375 whole entry, looked up): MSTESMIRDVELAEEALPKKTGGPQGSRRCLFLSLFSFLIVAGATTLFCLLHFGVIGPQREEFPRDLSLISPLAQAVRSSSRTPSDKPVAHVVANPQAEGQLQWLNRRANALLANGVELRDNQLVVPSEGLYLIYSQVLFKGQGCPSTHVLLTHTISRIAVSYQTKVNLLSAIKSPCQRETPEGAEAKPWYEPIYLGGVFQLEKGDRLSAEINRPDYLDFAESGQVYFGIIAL
human CYP1A2, CYP1A2 (gene 1544), sequence (P05177 whole entry, looked up): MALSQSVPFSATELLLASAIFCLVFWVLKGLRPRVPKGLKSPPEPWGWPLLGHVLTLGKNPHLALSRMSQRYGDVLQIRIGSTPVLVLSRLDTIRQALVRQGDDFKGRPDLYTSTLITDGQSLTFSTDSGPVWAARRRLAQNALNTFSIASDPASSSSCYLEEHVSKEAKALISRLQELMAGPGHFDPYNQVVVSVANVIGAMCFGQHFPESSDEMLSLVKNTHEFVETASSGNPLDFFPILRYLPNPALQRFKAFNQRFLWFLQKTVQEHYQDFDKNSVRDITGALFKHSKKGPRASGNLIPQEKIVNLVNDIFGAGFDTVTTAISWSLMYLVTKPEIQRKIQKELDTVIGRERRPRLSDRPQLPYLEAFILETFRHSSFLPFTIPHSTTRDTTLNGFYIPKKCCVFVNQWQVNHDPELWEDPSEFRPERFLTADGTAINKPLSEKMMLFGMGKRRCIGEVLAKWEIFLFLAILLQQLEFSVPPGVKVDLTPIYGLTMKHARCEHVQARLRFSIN

CC(=O)OC/C=C(\C)CCC=C(C)C
not listed: [11]
inactive: all other assays above

Cc1ccc(Cl)cc1
not listed: [11]
inactive: all other assays above

O=c1c(O)c(-c2ccc(O)c(O)c2)oc2cc(O)cc(O)c12
active: CD38, CD38 (gene 952) 29.9 µM | CD40, CD40 (gene 958) 36 µM | [7] 13 µM | [9] 28.6 µM | [10] 31 µM
not listed: [11]
inactive: all other assays above

Oc1ccc2ccccc2c1N=Nc1ccccc1
active: [3] 1.98 µM | [6] 4.27 µM | [9] 12.2 µM
not listed: [11]
inactive: all other assays above

O=C(N[C@@H](Cc1ccccc1)[C@@H](O)C(=O)N1C[C@@H](O)[C@@H](O)C1)c1cc2cc(Cl)ccc2[nH]1
inactive: all assays above

NS(=O)(=O)c1cc2c(cc1Cl)NCNS2(=O)=O
not listed: [11]
inactive: all other assays above

CCCCCCCCCCCCCCCC
not listed: [11]
inactive: all other assays above

Cc1oc(-c2ccccc2)nc1CCOc1cccc2c1ccn2CCC(=O)O
active: [3] 0.655 µM
not listed: [11]
inactive: all other assays above

OC[C@@H](O)[C@@H](O)[C@H](O)[C@H](O)CO
not listed: [10] | [11]
inactive: all other assays above
